According to article PMC5540273 (PLoS ONE, 2017):
Where two headings read alike, the source gives them in different places.

How the values were obtained:
Conditions in all cases: n = 1
SIK2 = system: SIK2
SIK = system: SIK
SLK = system: SLK
SNARK = system: T1, SNARK
T1 construct: gene NUAK2

SNRK = system: SNRK
SRC = system: SRC
SRMS = system: SRMS
SRPK1 = system: SRPK1
SRPK2 = system: SRPK2
SRPK3 = system: SRPK3
[1] = concentration: 1 μM, replicates: in singlicate
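Also: KINOMEscan kinase panel screen.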

Compound | %Inh (SIK2; [1]) [%] | %Inh (SIK; [1]) [%] | %Inh (SLK; [1]) [%] | %Inh (SNARK; [1]) [%] | %Inh (SNRK; [1]) [%] | %Inh (SRC; [1]) [%] | %Inh (SRMS; [1]) [%] | %Inh (SRPK1; [1]) [%] | %Inh (SRPK2; [1]) [%] | %Inh (SRPK3; [1]) [%] | %Inh (SIK2; 1 µM) [%] | %Inh (SIK; 1 µM) [%] | %Inh (SLK; 1 µM) [%] | %Inh (SNARK; 1 µM) [%] | %Inh (SNRK; 1 µM) [%] | %Inh (SRC; 1 µM) [%] | %Inh (SRMS; 1 µM) [%] | %Inh (SRPK1; 1 µM) [%] | %Inh (SRPK2; 1 µM) [%] | %Inh (SRPK3; 1 µM) [%]
COc1cc2nccc(Nc3ccc(NC(=O)c4ccc(C)cc4)c(O)c3)c2cc1OC.Cl [GW440132] | 0 | 16 | 44 | 0 | 0 | 20 | 71 | 18 | 0 | 0 |  |  |  |  |  |  |  |  |  | 
Clc1cc(Cl)cc(Nc2ccnc(Nc3cc(Cl)cc(Cl)c3)n2)c1 [GSK175726] | 0 | 8 | 8 | 10 | 0 | 49 | 11 | 0 | 0 | 0 |  |  |  |  |  |  |  |  |  | 
O=C(Nc1n[nH]c2cc(-c3cccc(F)c3F)ccc12)C1CC1 [SB-733894] | 0 | 0 | 0 | 1 | 3 | 0 | 3 | 44 | 22 | 5 |  |  |  |  |  |  |  |  |  | 
Cc1cc(N2Cc3ccccc3C2)nc(Nc2ccc(S(=O)(=O)N3CCOCC3)cc2)n1.Cl [GSK1669917] | 0 | 0 | 0 | 10 | 0 | 0 | 0 | 0 | 0 | 0 |  |  |  |  |  |  |  |  |  | 
Cc1cc(NCC(c2ccccc2)c2ccccc2)nc(NCc2ccc(C(F)(F)F)cc2)n1 [GW497681] | 0 | 0 | 0 | 0 | 0 | 0 | 0 | 0 | 22 | 0 |  |  |  |  |  |  |  |  |  | 
Cc1ccc(C(=O)Nc2ccc(Nc3ccnc4cc(-c5ccccn5)ccc34)cc2O)cc1.Cl [GW440146] | 0 | 18 | 0 | 0 | 0 | 56 | 80 | 27 | 0 | 3 |  |  |  |  |  |  |  |  |  | 
Cl.O=C(Nc1cccc(-c2nn3ncccc3c2-c2ccnc(Nc3cccnc3)n2)c1)c1c(F)cccc1F [GSK312879] | 0 | 0 | 17 | 0 | 0 | 13 | 5 | 30 | 0 | 7 |  |  |  |  |  |  |  |  |  | 
Nc1ncnc2[nH]c(-c3ccccc3)nc12 [AH5015] | 5 | 0 | 14 | 3 | 100 | 29 | 2 | 12 | 0 | 0 |  |  |  |  |  |  |  |  |  | 
Cc1ccc(NC(=O)Nc2cccc(C(F)(F)F)c2)cc1 [GSK955403] |  |  |  |  |  |  |  |  |  |  | 0 | 0 | 5 | 0 | 0 | 15 | 0 | 17 | 5 | 0
Cc1cccc(-c2cc(Nc3ccncc3)c3ccccc3n2)n1 [GSK223675] | 0 | 0 | 0 | 0 | 0 | 0 | 0 | 5 | 0 | 0 |  |  |  |  |  |  |  |  |  | 
COC(=O)c1c(-c2ccccc2)c2cc(OC)ccc2c(=O)n1Cc1ccccc1 | 6 | 1 | 0 | 12 | 1 | 8 | 0 | 5 | 9 | 11 |  |  |  |  |  |  |  |  |  | 
Fc1cc(Cl)ccc1Nc1ccnc2cc(I)ccc12 [GW551191] | 49 | 29 | 0 | 0 | 0 | 0 | 0 | 7 | 0 | 8 |  |  |  |  |  |  |  |  |  | 
CCn1c(-c2ccccn2)nc2cnccc21 [SB-736398] | 3 | 0 | 8 | 0 | 0 | 79 | 0 | 0 | 27 | 5 |  |  |  |  |  |  |  |  |  | 
Cc1cccc(-c2nc(Nc3ccncc3)c3ccccc3n2)n1 [GW855857] | 0 | 4 | 18 | 0 | 0 | 20 | 0 | 0 | 54 | 15 |  |  |  |  |  |  |  |  |  | 
Cl.Oc1ccc(-c2nc(-c3ccccc3)[nH]c2-c2ccncc2)cc1 [SB-428218] | 0 | 0 | 28 | 0 | 5 | 33 | 7 | 0 | 0 | 3 |  |  |  |  |  |  |  |  |  | 
CN(C)CCN(C)C(=O)c1cc(-c2ccncc2)c(-c2ccc(Cl)c(O)c2)o1.Cl.Cl [SB-710397] | 0 | 0 | 91.7 | 0 | 0 | 11 | 0 | 0 | 18 | 0 |  |  |  |  |  |  |  |  |  | 
CCn1c(-c2cccnc2O)nc2cnccc21 [SB-736715] | 0 | 0 | 0 | 0 | 0 | 0 | 0 | 0 | 0 | 20 |  |  |  |  |  |  |  |  |  | 
Cc1c(Cn2ccn3c(=O)cc(N4CCOCC4)nc23)cccc1C(F)(F)F [GSK2289044] | 0 | 0 | 13 | 5 | 0 | 0 | 0 | 12 | 0 | 0 |  |  |  |  |  |  |  |  |  | 
